± gives the uncertainty stated by the source.
Each compound was assayed on U87 (assay: cell viability relative to vehicle control; higher = less growth inhibition (less active)). Settings: 10 µM; 72 h.
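Note: viable cell number estimated from Alamar Blue fluorescence read at 560/90, part of a single-dose primary screen of an FDA-approved drug library.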

First: O=C(O)CCNC(=O)c1ccc(/N=N/c2ccc(O)c(C(=O)O)c2)cc1
Second: CCOC(=O)[C@H](CCc1ccccc1)N[C@H]1CCc2ccccc2N(CC(=O)O)C1=O
The cell viability of the first is lower: 99.6 ± 1.4% for the first, 107 ± 1.2% for the second.

Compared with C[C@@H]1O[C@@H](OC[C@H]2O[C@@H](Oc3c(-c4ccc(O)c(O)c4)oc4cc(O)cc(O)c4c3=O)[C@H](O)[C@@H](O)[C@@H]2O)[C@H](O)[C@H](O)[C@H]1O, OC[C@H]1O[C@@H](Oc2cc(O)cc(/C=C/c3ccc(O)cc3)c2)[C@H](O)[C@@H](O)[C@@H]1O is higher in cell viability: 91.89 ± 0.76% for the first, 99.7 ± 3.1% for the second.

Compared with CC(C)[C@H]1CC[C@H](C(=O)N[C@H](Cc2ccccc2)C(=O)O)CC1, NC[C@H]1CC[C@H](C(=O)Oc2ccc(CCC(=O)O)cc2)CC1 is lower in cell viability: 108 ± 1.6% for the first, 104.6 ± 0.48% for the second.

Compared with CCCCC1=NC2(CCCC2)C(=O)N1Cc1ccc(-c2ccccc2-c2nnn[nH]2)cc1, CN1CCN(C2=Nc3cc(F)ccc3Cc3ccccc32)CC1 [Fluperlapine] is higher in cell viability: 98 ± 3.2% for the first, 106 ± 3.3% for the second.

Cc1onc(-c2ccccc2)c1-c1ccc(S(N)(=O)=O)cc1 and CS(=O)(=O)c1ccc(-c2cc(Br)sc2-c2ccc(F)cc2)cc1 are within error of each other in cell viability: 106.8 ± 0.6% for the first, 107.7 ± 0.82% for the second.

First: CCN(CC)CC(=O)Nc1c(C)cccc1C
Second: CCN(CC)C(=O)C1(c2ccccc2)CC1CN (stereo not given) [Milnacipran]
The cell viability of the first is lower: 94.8 ± 2.8% for the first, 102 ± 1.5% for the second.

COc1cc(CNC(=O)CCCC/C=C/C(C)C)ccc1O [Capsaicin] and CC(C)OC(=O)CCC/C=C\C[C@@H]1[C@@H](CC[C@@H](O)CCc2ccccc2)[C@H](O)C[C@@H]1O are within error of each other in cell viability: 109 ± 1.5% for the first, 106 ± 4.2% for the second.

First: C=C1/C(=C\C=C2/CCC[C@]3(C)[C@@H]([C@H](C)CCCC(C)(C)O)CC[C@@H]23)C[C@@H](O)C[C@@H]1O
Second: COC(=O)C[C@](O)(CCCC(C)(C)O)C(=O)O[C@@H]1C(OC)=C[C@]23CCCN2CCc2cc4c(cc2[C@H]13)OCO4
The cell viability of the first is higher: 105 ± 2.2% for the first, 10.3 ± 0.73% for the second.

Compared with COc1ccccc1N1CCN(CC(O)COc2cccc3ccccc23)CC1 (stereo not given), CN(C)CCCSc1ccccc1NC(=O)/C=C/c1ccccc1 [Cinanserin] is higher in cell viability: 99.6 ± 1.9% for the first, 103.3 ± 0.66% for the second.

CC[N+](C)(CC)CCOC(=O)C(O)(c1ccccc1)C1CCCCC1 (stereo not given) and CN1CCCCC1CCN1c2ccccc2Sc2ccc([S+](C)[O-])cc21 (stereo not given) [Mesoridazine] are within error of each other in cell viability: 109 ± 1.3% for the first, 105 ± 2.8% for the second.

Going from Cc1cc2c(s1)Nc1ccccc1N=C2N1CCN(C)CC1 to Cc1ccsc1C(=CCCN1CCC[C@@H](C(=O)O)C1)c1sccc1C, the cell viability falls from 108 ± 1.7% to 104 ± 1.1%.

CN(C)CC[C@@H](c1ccc(Cl)cc1)c1ccccn1 and CN(C)CC[C@@H](c1ccc(Br)cc1)c1ccccn1 are the same in cell viability: 104 ± 1.6% for the first, 104.1 ± 0.82% for the second.

First: C=CCc1ccc(O)c(-c2ccc(O)c(CC=C)c2)c1
Second: COCc1c(C(C)C)nc(C(C)C)c(/C=C/[C@@H](O)C[C@@H](O)CC(=O)O)c1-c1ccc(F)cc1
The cell viability of the first is higher: 100.7 ± 1% for the first, 14.2 ± 3% for the second.

Going from Nc1nnc(-c2cccc(Cl)c2Cl)c(N)n1 to Nc1ccc2cn[nH]c2c1, the cell viability rises from 102 ± 1.2% to 108 ± 2.4%.

C=CC[C@@H]1/C=C(\C)C[C@H](C)C[C@H](OC)[C@H]2O[C@@](O)(C(=O)C(=O)N3CCCC[C@H]3C(=O)O[C@H](/C(C)=C/[C@@H]3CC[C@@H](O)[C@H](OC)C3)[C@H](C)[C@@H](O)CC1=O)[C@H](C)C[C@@H]2OC and CC(=O)O[C@H]1C[C@@H]2CC[C@@H]3[C@H](CC[C@@]4(C)[C@H]3C[C@H]([N+]3(C)CCCCC3)[C@@H]4OC(C)=O)[C@@]2(C)C[C@@H]1N1CCCCC1 are within error of each other in cell viability: 101.8 ± 0.73% for the first, 103.2 ± 0.3% for the second.

O=C1CC[C@@H](C(=O)N2CSC[C@H]2C(=O)O)N1 and COc1ccc2c3c1O[C@H]1C[C@@H](O)C=C[C@@]31CCN(C)C2 [Galanthamine] are within error of each other in cell viability: 99.4 ± 1.6% for the first, 100 ± 0.85% for the second.

First: CC1(C)C[C@@H]1C(=O)N/C(=C\CCCCSC[C@H](N)C(=O)O)C(=O)O
Second: CN=C(N)NCCC[C@H](N)C(=O)O [L-Ornithine, N5-[imino(methylamino)methyl]-[CAS]]
The cell viability of the first is higher: 129 ± 3.1% for the first, 104.9 ± 0.88% for the second.

Going from Nc1c2c(nc3c1CCC3)CCCC2 to Cc1[nH]c(=O)c(C#N)cc1-c1ccncc1, the cell viability rises from 97.1 ± 5.7% to 109 ± 2.6%.

Going from CCC1=C[C@H]2CN(C1)Cc1c([nH]c3ccccc13)[C@@](C(=O)OC)(c1cc3c(cc1OC)N(C)[C@H]1[C@@](O)(C(=O)OC)[C@H](OC(C)=O)[C@]4(CC)C=CCN5CC[C@]31[C@@H]54)C2 [Vinorelbine Bitatrate] to COc1ccnc(C[S+]([O-])c2nc3cc(OC(F)F)ccc3[nH]2)c1OC (stereo not given), the cell viability rises from 18 ± 5% to 125.2 ± 1.1%.

Going from CC(=O)Oc1ccccc1C(=O)Nc1ncc([N+](=O)[O-])s1 to Cc1cccc(Nc2ccncc2S(=O)(=O)NC(=O)NC(C)C)c1, the cell viability rises from 103 ± 2.3% to 124 ± 2.1%.
